In the supplement of paper PMC6555819:

Tests used:
Experiment in all cases: PBM binding z-score (relative to random genomic background probes); higher = stronger binding; sequences stand for … in GC…GCGATTGACAGCGTAGAATGAAGG
[1] = test system: PPARg:RXRa DBDmut IVT, anti-RXR (DBD mutation: RXRa K156A/R161A, NR concentration 270 nM, RXRa partner concentration 90 nM)
Method in brief: (§1)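 The probes on custom Agilent 4×180K protein-binding microarrays were double-stranded, with 34-nt variable regions bearing direct-repeat seeds, single-nucleotide variants, half-site ablations and random human genomic background sequences. Incubation lasted 1 h with ligand-free nuclear receptor dimers in PBS pH 7.4, 2% milk, 0.02% Triton X-100, 1 mM DTT, 0.2 mg/mL BSA and 0.4 mg/ml salmon testes DNA. Antibodies against each partner (one per run) detected bound dimers, and fluorescence scans were regression-normalized. Binding z-scores take the random background probes as reference.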

[2] = test system: PPARg:RXRa IVT, anti-PPARg (NR concentration 270 nM, RXRa partner concentration 90 nM)
Method in brief: as §1

[3] = test system: PPARg DBDmut:RXRa IVT, anti-PPARg (DBD mutation: PPARg1 K132A/R137A, NR concentration 270 nM, RXRa partner concentration 90 nM)
Method in brief: as §1

[4] = test system: PPARg DBDmut IVT, anti-PPARg (DBD mutation: PPARg1 K132A/R137A, NR concentration 270 nM)
Method in brief: as §1

[5] = test system: PPARg homodimer (NR concentration 180 nM)
Method in brief: as §1

[6] = test system: PXR:RXRa (NR concentration 270 nM, RXRa partner concentration 90 nM)
Method in brief: as §1

[7] = test system: PXR homodimer (NR concentration 270 nM)
Method in brief: as §1

[8] = test system: RARa:RXR (NR concentration 270 nM, RXRa partner concentration 90 nM)
Method in brief: as §1

[9] = test system: RARa homodimer (NR concentration 270 nM)
Method in brief: as §1

[10] = test system: RARb:RXRa (NR concentration 270 nM, RXRa partner concentration 90 nM)
Method in brief: as §1

| Sequence | PBM binding z-score [1] | PBM binding z-score [2] | PBM binding z-score [3] | PBM binding z-score [4] | PBM binding z-score [5] | PBM binding z-score [6] | PBM binding z-score [7] | PBM binding z-score [8] | PBM binding z-score [9] | PBM binding z-score [10] |
| --- | --- | --- | --- | --- | --- | --- | --- | --- | --- | --- |
| TAGCCTAGGTCATTGGGCCAGTATCGTACGCATC | 2.91 | 3.95 | 0.593 | -0.521 | 1.11 | 1.68 | -0.331 | 2.39 | 0.0894 | 3.85 |
| CCAGACAGGTAAAAGGTAACTCAGTCTGGTACGC | 0.377 | 0.821 | -0.535 | -0.566 | 0.614 | 0.265 | 0.0427 | 0.712 | 0.346 | 0.382 |
| CGTCCAAGGTCAAAGGTCGGTGAAGAGATGACGG | 3.9 | 5.09 | 0.166 | -0.0129 | 2.61 | 5.91 | 0.774 | 7.5 | 0.478 | 5.68 |
| CCAGACGGGTGAAAGGTAACTCAGTCTGGTACGC | 0.482 | 2.35 | -1 | -1.51 | 0.107 | 0.559 | -0.486 | 1.55 | -0.431 | 0.652 |
| CGAACGAGGGCATGAGTTGATCGCAAATGCCGAT | 2.91 | 2.12 | 0.532 | -0.694 | -0.0725 | 0.503 | -0.144 | 0.222 | -0.96 | 1.86 |
| AGAATGAGGTTATATGTAGATCAGGGAAGAAAGT | 3.28 | 2.52 | 1.48 | 1.02 | 1.32 | 1.2 | 0.891 | 1.75 | 1.37 | 1.57 |
| GATACAGGGTCAAGACCAGAGTACGCGTATTGAT | 1.96 | 3.52 | 1.38 | 0.619 | 1.49 | 3.34 | 0.195 | 3.93 | 0.851 | 4.28 |
| TCATATAGGTAAATGGTAGGTGAAAGTCCGATCT | 4.03 | 3.04 | 0.629 | 0.943 | 1.37 | 0.974 | 0.669 | 1.43 | 1.61 | 0.698 |
| TAGCCTAGGTCAGATGGGGCCAGTATACGCTATA | 1.03 | 1.7 | -0.854 | -0.361 | 0.556 | 3.45 | -0.272 | 1.24 | -0.56 | 3.42 |
| CAAACTAAGTCAAGGTCAAAGTCGGTTTGTGCCA | 2.53 | 3.35 | 0.787 | 0.588 | 2.93 | 4.73 | 2.29 | 4.9 | 1.46 | 4.13 |
| TCTTGTAGATCAACAGGAGATTAAGAAAGATCGA | 1.37 | 0.548 | 1.52 | 0.865 | -0.322 | -0.306 | -0.21 | -0.526 | -0.298 | -0.393 |
| TCATATAGGTAGACAGGTGAAAGTCCGTAAGTTA | 3.02 | 1.33 | 1.18 | 0.507 | 1.25 | 0.852 | 0.981 | 0.512 | 1.24 | 0.76 |
| TCTTGTAGATCAATAGTGGTTAAGAAAGTGCGCT | 1.98 | 0.303 | 0.28 | 1.33 | 0.545 | 0.46 | 0.364 | 0.481 | 0.947 | 0.0691 |
| TCTAGTTGGTCACGGAGGTCACACCCGACGGGTA | 2.48 | 4.28 | 1.28 | 1.19 | 2.95 | 4.15 | 1.24 | 4.2 | 1.58 | 3.79 |
| TGAATGAGGTTATGAGATCAGGGAACGTTGCAAA | 1.33 | 2.1 | 0.285 | -0.0697 | 0.328 | 0.684 | 0.16 | 1.57 | -0.0238 | 1.39 |
| TAGCCTAGGTCATTCAGGAGCCAGTATAGAAAGC | 1.4 | 2.52 | 0.758 | 0.0429 | 0.878 | 1.43 | -0.343 | 2.19 | -0.28 | 3.62 |
| ACTAGCAGGCCAGGTTTGGGTCACTCAAACAAAG | -0.173 | 0.446 | -0.511 | -0.687 | 0.235 | 0.351 | -0.166 | 1.17 | -0.279 | 1.32 |
| CCTGCTAGGTCATGGTCAGTTAATCTACAGTATG | 4.72 | 3.92 | 0.767 | 0.558 | 1.63 | 2.31 | -0.286 | 2.62 | 0.426 | 3.96 |
| TAGCCTAGGTCATGCGGGGCAGTATAGTGTCGGC | 1.69 | 3.02 | 0.874 | -0.0244 | 0.993 | 2.16 | -0.37 | 2.61 | -0.595 | 3.75 |
| CTCGAAAGGTCGGTTGATGTGAGTATACGGATAA | 0.122 | 0.641 | 0.802 | 0.00433 | 1.37 | 1.07 | 0.216 | 1.41 | 0.252 | 2.86 |
| GCTGCTAGGTCAGATTGGTCAGCTAACGGGTACG | 2.72 | 2.3 | -0.411 | -0.686 | 0.271 | 0.33 | -0.223 | 0.855 | -0.468 | 3.27 |
| TTACCAAGGTGAAGGGTCGTTGATGCACGCCTTG | 1.59 | 4 | 0.187 | -0.561 | 0.981 | 1.57 | -0.419 | 2.72 | -0.291 | 2.08 |
| TAGCCTAGGTCATTCAGGGGACAGTATAGAAAGC | 2.17 | 3.28 | 0.412 | 0.909 | 1.58 | 2.58 | 0.0541 | 3.72 | 0.228 | 4.09 |
